CYP2C19 inh: blockers of cytochrome P450 2C19 activity – biochemical, luminescence, ADME assay, primary screen | AID 778, 2007 | inhibition, % at 5 µM | CYP2C19 Supersomes, luciferin-H EGE luminescence, 30 min | actives 21% (n = 96,000);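 active = CYP2C19 inhibition above a set limit at 5 µM in the primary screen, cut at about 50% in these data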;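 also: plate controls were negative control wells for no effect and 2.5 mM tranylcypromine positive control for full effect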
PLAP act: PLAP enzyme activators, biochemical, luminescence, HTS. Alkaline phosphatase, placental type (Homo sapiens), P05187. purified PLAP enzyme, luminescent substrate read-out; stronger effect = higher value. activation fold at 20 µM. actives 1.2% (n = 96,000). AID 696, 2007; in the data active = activation fold above about 2
Target sequence (P05187 whole entry, looked up): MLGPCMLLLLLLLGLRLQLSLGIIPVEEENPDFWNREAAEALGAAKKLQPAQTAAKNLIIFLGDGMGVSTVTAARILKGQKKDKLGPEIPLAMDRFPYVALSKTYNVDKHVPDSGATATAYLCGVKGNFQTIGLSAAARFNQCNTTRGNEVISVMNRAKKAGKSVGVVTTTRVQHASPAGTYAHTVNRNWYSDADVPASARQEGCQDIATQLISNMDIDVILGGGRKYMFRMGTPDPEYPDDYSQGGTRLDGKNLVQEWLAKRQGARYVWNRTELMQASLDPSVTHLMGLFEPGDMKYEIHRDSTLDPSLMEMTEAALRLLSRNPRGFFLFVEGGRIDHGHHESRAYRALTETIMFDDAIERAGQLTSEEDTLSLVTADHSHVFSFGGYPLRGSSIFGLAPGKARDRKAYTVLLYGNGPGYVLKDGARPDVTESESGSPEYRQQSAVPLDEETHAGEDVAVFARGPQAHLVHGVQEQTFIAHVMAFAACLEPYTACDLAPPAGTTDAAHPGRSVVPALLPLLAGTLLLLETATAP
CYP2C19 act: human CYP2C19 activators, primary screen, biochemical, luminescence; 96,000 tested, under 10 active; AID 1025, 2008; activation factor at 5 µM; recombinant CYP2C19, luciferin-H EGE luminescence; stronger effect = higher value; 0 = fully inhibited enzyme, 1 = untreated enzyme;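 active = activation factor of at least 2 at 5 µM in the primary screen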;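 also: 0 = wells with 2.5 mM tranylcypromine and 1 = vehicle-only wells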
CYP2C9 act: human CYP2C9 activators, primary screen, biochemical, luminescence | activation factor at 5 µM | actives 1.4% (n = 96,000) | recombinant CYP2C9, luciferin-H conversion; stronger effect = higher value; factor 1 = untreated enzyme, 0 = blocked | Cytochrome P450 2C9 (Homo sapiens), P11712 | AID 1024, 2008;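 active = activation factor of 2 or more for CYP2C9 at a 5 µM dose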;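 also: 0 = sulfaphenazole-blocked wells and 1 = vehicle-only wells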
CYP2C9 inhib: blockers of cytochrome P450 2C9 activity – biochemical, luminescence, ADME assay, primary screen; P11712; CYP2C9 Supersomes, luciferin-H conversion; inhibition, % at 5 µM; actives 20% (n = 96,000); AID 777, 2007;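 active = blocking of liver enzyme CYP2C9 beyond about 50% at 5 µM, limit read from the data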
An asterisk follows results filed as active. Shown are actives, neighbours in structure and some others; about 31% of the full set was active somewhere.

Screening COc1ccc(S(=O)(=O)N(C)CC(=O)Nc2c(F)cccc2F)cc1 returned CYP2C19 inh 80*, PLAP act 0.9, CYP2C19 act 0.2, CYP2C9 act 1.8 and CYP2C9 inhib -84.
For COc1cc2c(cc1OC)C(c1cccc(OC)c1OC)CC(=O)N2 (stereo not given) the results were CYP2C19 inh 18, PLAP act 1, CYP2C19 act 0.8, CYP2C9 act 0.7 and CYP2C9 inhib 32.
Screening CC(=O)c1c(C)n([O-])c2cc(C)ccc2[n+]1=O returned CYP2C19 inh 4, PLAP act 0.9, CYP2C19 act 1, CYP2C9 act 0.9 and CYP2C9 inhib 14.
`CCC(CC)C(=O)Nc1cccc(C(=O)Nc2ccc(S(=O)(=O)Nc3ccc(C)cc3)cc2)c1` gave CYP2C19 inh 87*, PLAP act 1.1, CYP2C19 act 0.1, CYP2C9 act 0.1 and CYP2C9 inhib 90*.
`Cn1c(CSc2nnc(SCc3ccccc3)s2)nc2ccccc21` gave CYP2C19 inh 60*, PLAP act 0.7, CYP2C19 act 0.4, CYP2C9 act 0.8 and CYP2C9 inhib 19.
Screening O=C1c2ccc3c4c(ccc(c24)C(=O)N1NC(=O)C(F)(F)F)CC3 returned CYP2C19 inh 43, PLAP act 0.9, CYP2C19 act 0.6, CYP2C9 act 0.8 and CYP2C9 inhib 18.
For O=C(OCc1nnc(-c2ccc(Cl)cc2)o1)c1ccncc1 the results were CYP2C19 inh 65*, PLAP act 1.1, CYP2C19 act 0.3, CYP2C9 act 0.3 and CYP2C9 inhib 67*.
For CCN1c2ccccc2-c2nc3ccccc3n2C1c1ccncc1 (stereo not given) the results were CYP2C19 inh 98*, PLAP act 1.4, CYP2C19 act 0, CYP2C9 act 0 and CYP2C9 inhib 100*.
`O=C(CSc1nc(-c2ccco2)cc(C(F)(F)F)n1)NC1CCCC1` gave CYP2C19 inh 82*, PLAP act 1, CYP2C19 act 0.2, CYP2C9 act 0.1 and CYP2C9 inhib 94*.
`O=C(CSc1ncn(-c2ccccc2)n1)NCc1ccccc1` gave CYP2C19 inh 12, PLAP act 1, CYP2C19 act 0.9, CYP2C9 act 0.6 and CYP2C9 inhib 37.
Screening Cc1ccc2c(c1)-c1cc(C)nn1C(c1sccc1C)N2 (stereo not given) returned CYP2C19 inh 79*, PLAP act 1.5, CYP2C19 act 0.2, CYP2C9 act 0.4 and CYP2C9 inhib 56*.
`COC(=O)Cc1[nH]nc2c1C1(C(=O)N(Cc3ccc(Cl)cc3)c3ccccc31)C(C#N)=C(N)O2` (stereo not given) gave CYP2C19 inh 24, PLAP act 1.7, CYP2C19 act 0.8, CYP2C9 act 0.6 and CYP2C9 inhib 36.
`Cc1cc(C)n(C(=O)c2ccc(S(=O)(=O)N3CCOCC3)cc2)n1` gave CYP2C19 inh -12, PLAP act 0.8, CYP2C19 act 1.1, CYP2C9 act 0.5 and CYP2C9 inhib 53*.
`Cc1ccc(-n2nnnc2SCn2nnc3ccccc3c2=O)cc1` gave CYP2C19 inh 18, PLAP act 0.8, CYP2C19 act 0.8, CYP2C9 act 1.4 and CYP2C9 inhib -42.
c1ccc2c(c1)NC1(CCCC1)n1c-2nc2ccccc21 was read as CYP2C19 inh 12, PLAP act 1.1, CYP2C19 act 0.9, CYP2C9 act 0.7 and CYP2C9 inhib 31.
`COc1cccc(CNS(=O)(=O)c2cccc(S(=O)(=O)N3CCOCC3)c2)c1` gave CYP2C19 inh 57*, PLAP act 0.9, CYP2C19 act 0.4, CYP2C9 act 0.6 and CYP2C9 inhib 37.
`CCSC1=C(C#N)C(c2ccc(C)s2)CC(=O)N1` (stereo not given) gave CYP2C19 inh 69*, PLAP act 1, CYP2C19 act 0.3, CYP2C9 act 0.5 and CYP2C9 inhib 52*.
Screening Cc1nn(-c2ccc(F)cc2)c(Cl)c1/C=C(\CCC(=O)O)c1nc2ccccc2s1 returned CYP2C19 inh 6, PLAP act 1.5, CYP2C19 act 0.9, CYP2C9 act 0.8 and CYP2C9 inhib 17.
CCOCCCNc1nc2ccccc2[nH]1 was read as CYP2C19 inh 7, PLAP act 0.8, CYP2C19 act 0.9, CYP2C9 act 1 and CYP2C9 inhib 3.
Screening CCc1[nH]nc2c1C1(C(=O)N(Cc3ccccc3)c3ccccc31)C(C#N)=C(N)O2 (stereo not given) returned CYP2C19 inh 85*, PLAP act 1.9, CYP2C19 act 0.1, CYP2C9 act 0.1 and CYP2C9 inhib 88*.
Screening O=c1cc(CO)oc(C(Nc2ccccn2)c2cccc(F)c2)c1O (stereo not given) returned CYP2C19 inh 18, PLAP act 1, CYP2C19 act 0.8, CYP2C9 act 0.8 and CYP2C9 inhib 17.
CC(C)CCNC(=O)c1ccc2c(c1)N(Cc1ccccc1)C(=O)CS2=O (stereo not given) was read as CYP2C19 inh 13, PLAP act 1.3, CYP2C19 act 0.9, CYP2C9 act 0.5 and CYP2C9 inhib 50*.
`O=C(CC1NC(=O)NC1=O)Nc1cccc2ccccc12` (stereo not given) gave CYP2C19 inh 3, PLAP act 1, CYP2C19 act 1, CYP2C9 act 0.9 and CYP2C9 inhib 5.
Screening CCn1c(CNC(=O)c2cccc(C)c2)nc2ccccc21 returned CYP2C19 inh 19, PLAP act 0.9, CYP2C19 act 0.8, CYP2C9 act 1.8 and CYP2C9 inhib -83.
CCC(SC1=Nc2ccccc2C2=NC(CC(C)C)C(=O)N12)C(=O)Nc1ccc2c(c1)OCO2 (stereo not given) was read as CYP2C19 inh 57*, PLAP act 1.4, CYP2C19 act 0.4, CYP2C9 act 0.2 and CYP2C9 inhib 84*.
Screening CC(C(=O)O)n1c(C(F)(F)F)nc2ccccc21 (stereo not given) returned CYP2C19 inh -12, PLAP act 0.9, CYP2C19 act 1.1, CYP2C9 act 1.1 and CYP2C9 inhib -15.
For CCc1cc2c3c(c(=O)oc2cc1O)CCCC3 the results were CYP2C19 inh 62*, PLAP act 1, CYP2C19 act 0.4, CYP2C9 act 0.3 and CYP2C9 inhib 72*.
For COC(=O)CSc1nc(N)c(C#N)c(-c2ccco2)c1C#N the results were CYP2C19 inh -7, PLAP act 1, CYP2C19 act 1.1, CYP2C9 act 0.8 and CYP2C9 inhib 15.
`Cc1ccccc1N(C(=O)c1cccs1)c1nc2ccccc2s1` gave CYP2C19 inh 49, PLAP act 1, CYP2C19 act 0.5, CYP2C9 act 0.1 and CYP2C9 inhib 88*.
`Cc1ccc(S(=O)(=O)N2CCOCC2)cc1C(=O)N1CCOCC1` gave CYP2C19 inh 2, PLAP act 1, CYP2C19 act 1, CYP2C9 act 1 and CYP2C9 inhib -5.

Compound activity: PubChem BioAssay, Sanford-Burnham Center for Chemical Genomics
